CYP2C19 inh: blocks human cytochrome P450 2C19 | 96,000 tested, 21% active | CYP2C19 Supersomes, luciferin-H EGE luminescence, 30 min | inhibition, % at 5 µM;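 active = CYP2C19 inhibition above a set limit at 5 µM in the primary screen, cut at about 50% in these data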
CYP2C9 activ: CYP2C9 (human) activation. P11712. recombinant CYP2C9, luciferin-H conversion, luminescence; active compounds read high; factor 1 = untreated enzyme, 0 = blocked. activation factor at 5 µM. 96,000 tested, 1.4% active. AID 1024;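 active = activation factor of 2 or more for CYP2C9 at a 5 µM dose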
Target sequence (P11712 whole entry, looked up): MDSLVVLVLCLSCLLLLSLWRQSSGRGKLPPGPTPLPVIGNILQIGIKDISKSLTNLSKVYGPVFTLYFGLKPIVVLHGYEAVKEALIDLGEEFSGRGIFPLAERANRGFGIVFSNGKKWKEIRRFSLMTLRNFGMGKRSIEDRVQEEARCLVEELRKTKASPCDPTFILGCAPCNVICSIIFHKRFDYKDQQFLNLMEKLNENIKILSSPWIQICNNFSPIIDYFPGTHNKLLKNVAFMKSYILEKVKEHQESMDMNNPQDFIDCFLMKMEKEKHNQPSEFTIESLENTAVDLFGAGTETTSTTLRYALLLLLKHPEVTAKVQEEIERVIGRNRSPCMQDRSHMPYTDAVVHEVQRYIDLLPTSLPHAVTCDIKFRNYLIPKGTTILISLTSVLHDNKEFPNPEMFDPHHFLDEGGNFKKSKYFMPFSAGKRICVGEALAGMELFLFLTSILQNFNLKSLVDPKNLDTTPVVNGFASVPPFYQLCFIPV
CYP2C19 activ: activators of human cytochrome P450 2C19; 96,000 tested, under 10 active; recombinant CYP2C19, luciferin-H EGE luminescence; active compounds read high; 0 = fully inhibited enzyme, 1 = untreated enzyme; activation factor at 5 µM;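 active = activation factor of at least 2 at 5 µM in the primary screen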
Pyk2 oligo antag: antagonists of human Pyk2 oligomerization. Q14289. Q293 cells, Pyk2 FERM NanoBiT luminescence; active compounds read low. z-score (the deposit names both 25 µM and 10 µM). 99,000 tested, 0.83% active. AID 1347419;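 active = Z-score of -3 or lower, scaled per plate to the spread of control and sample wells; inactive = z-score above -3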;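 also: negative z-score means lost luminescence so less FERM oligomerization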
CYP2C9 inh: inhibitors of human CYP2C9; P11712; CYP2C9 Supersomes, luciferin-H conversion, luminescence; inhibition, % at 5 µM; 96,000 tested, 20% active;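 active = blocking of liver enzyme CYP2C9 beyond about 50% at 5 µM, limit read from the data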
Of the large screens only hits and unclear results are named; the others gave an inactive call. Most compounds without a hit are left out; they make up all but 28% or so of the library.

O=c1[nH]c(CN2CCC(c3nc4ccccc4s3)CC2)nc2sc3c(c12)CCC3	none (no result: Pyk2 oligo antag)
NC(=O)CN1CCN(C(=O)NC2CCCCC2)CC1	none (no result: Pyk2 oligo antag)
CCC(=O)n1nc(-c2ccc(OC)cc2)nc1SC	none (no result: CYP2C19 inh, CYP2C9 activ, CYP2C19 activ, CYP2C9 inh)
O=C(CSCc1cnn(-c2ccccc2)c1-n1cccc1)N1CCN(Cc2ccccc2)CC1	CYP2C19 inh 89, CYP2C9 inh 96
N#Cc1nc(COc2cccc(Cl)c2)oc1NCc1ccncc1	CYP2C19 inh 100, CYP2C9 inh 100
CCc1nc2c(cnn2-c2ccc(F)cc2)c(=O)n1-c1ccc(N2CCC(C)CC2)cc1	CYP2C19 inh 50 (no result: Pyk2 oligo antag)
O=C(O)c1ccccc1OCCOCCOc1ccccc1C(=O)O	none
CCOCCCNC(=O)CC1Oc2ccc(C)cc2NC1=O (stereo unspecified)	none (no result: Pyk2 oligo antag)
CCCC(=O)C1=C(c2ccccc2)C(C#N)(C#N)C(C#N)=C1N	CYP2C9 inh 73.0
O=C(NC1CCCCCCC1)C1c2ccccc2C(=O)N1Cc1ccco1 (stereo unspecified)	none
Cc1[nH]c2ccccc2c1SCC(=O)O	none (no result: CYP2C19 inh, CYP2C9 activ, CYP2C19 activ, CYP2C9 inh)
Cc1nn(-c2ccccc2)c(C)c1C(=O)OCC(=O)N1CCN(S(=O)(=O)c2ccccc2)CC1	none
CN1OC(COC(=O)c2ccc(Cl)cc2Cl)CC1c1ccccc1 (stereo unspecified)	none
CCn1cnc2cc(NS(=O)(=O)c3ccc(C)cc3)ccc21	CYP2C19 inh 88.7, CYP2C9 inh 84.0
O=C(c1ccc2c(=O)n3c(nc2c1)CCCCC3)N1CCN(Cc2ccccc2)CC1	CYP2C19 inh 55, CYP2C9 inh 73
O=C(C1CCN(S(=O)(=O)N2CCCC2)CC1)N1CCCCC1	none
Cc1cc(C)n(-c2ccc(C(=O)Nc3ccc4c(c3)OCCO4)cc2)n1	CYP2C19 inh 50.0
CCN(C(=O)c1sc(N)c(C#N)c1C)C1CCCCC1	CYP2C19 inh 59
CCc1cccc(CC)c1NC(=O)CN1CCN(c2ccccc2)CC1	CYP2C19 inh 66, CYP2C9 inh 83
CCc1ccc2oc(=O)cc(CN3CCN(c4ccc(F)cc4)CC3)c2c1	CYP2C19 inh 52
COc1ccc(-c2cc(-c3cccs3)c(C#N)c(SCC(=O)NCc3ccccc3OC)n2)cc1	none
O=C1CSC(c2cn(-c3ccccc3)nc2-c2cc3ccccc3oc2=O)N1Cc1ccco1 (stereo unspecified)	CYP2C19 inh 55, CYP2C9 inh 76
O=S(=O)(c1ccc(F)c(F)c1)N1CCN(Cc2ccc3c(c2)OCO3)CC1	none
CCOCCCNC(=O)N[C@@H](Cc1ccccc1)C(=O)OC	none
CCn1c(=O)c(C(=O)NCc2cccnc2)c(O)c2ccccc21	CYP2C9 inh 72
Cc1ccc(S(=O)(=O)N(C)c2ccc(C(=O)NCC3CCCO3)cc2)cc1 (stereo unspecified)	none
Cc1ccnc(SCC(=O)Nc2sc3c(c2C#N)CCCC3)n1	none
CCCCCCCCOC(=O)c1ccc(N)cc1	Pyk2 oligo antag -3.3 (no result: CYP2C19 inh, CYP2C9 activ, CYP2C19 activ, CYP2C9 inh)
CCOc1ccc(-c2nnn(CC(=O)Nc3cc(OC)cc(OC)c3)n2)cc1OCC	none
COc1ccc(S(=O)(=O)Nc2c(C)ccc3nsnc23)cc1OC	CYP2C19 inh 69.4
O=C(CCN1C(=O)c2cccnc2C1=O)NC1CCCCCC1	none
O=C(NC1CCCCC1)NC1CCN(S(=O)(=O)c2ccc3c(c2)OCCO3)CC1	none
COc1ccc2c(c1[N+](=O)[O-])CCC/C2=N/OC(=O)c1cccc2ccccc12	CYP2C9 activ 2
O=C(C1Cc2ccccc2CN1S(=O)(=O)c1ccc(F)cc1)N1CCCCCC1 (stereo unspecified)	none
CCOC(=O)Nc1cccc(Cl)c1C	none
COC(=O)C1=C(N)OC2=C(C(=O)CC(C)(C)C2)C1c1ccoc1 (stereo unspecified)	CYP2C9 inh 55
Cc1ccccc1-n1ncc2c(SCC(=O)NCc3cccs3)ncnc21	none
CCCn1c(Sc2nnnn2-c2ccccc2)n[nH]c1=O	none
O=C1CS/C(=N\C(=O)N2c3ccccc3Sc3ccccc32)N1	CYP2C9 inh 67.6
C=CCN(CC=C)S(=O)(=O)c1ccc(NC(=S)NC(=O)/C=C/c2ccccc2)cc1	none
Nc1c(C(=O)Nc2ccc(Cl)cc2)oc2ccccc12	CYP2C19 inh 54.1, CYP2C9 inh 63.4 (no result: Pyk2 oligo antag)
CCCCOC(=O)CSc1nc(N)c(C#N)c(-c2ccc(OCC)cc2)c1C#N	none
CCC(=O)Nc1ccc2c(c1)C(=O)N(C1CCCCC1)C2=O	CYP2C9 inh 53
CNc1ncc(C(=O)c2ccc(Cl)c(Cl)c2)s1	CYP2C19 inh 53
Cc1ccc(C(C(=O)NC2CCCCC2)N(C(=O)Cc2c[nH]c3ccccc23)c2ccccc2)o1 (stereo unspecified)	CYP2C9 inh 65.7
Cc1ccc(C2c3sc(=O)[nH]c3SC3C(=O)NC(=O)C32)cc1 (stereo unspecified)	none (no result: CYP2C19 inh, CYP2C9 activ, CYP2C19 activ, CYP2C9 inh)
COc1ccc(CCNC(=O)CSc2ccc3ccccc3c2)cc1OC	none (no result: CYP2C19 inh, CYP2C9 activ, CYP2C19 activ, CYP2C9 inh)
CC(C)C(CCN1C(=O)CCC1=O)C1CCOC(C)(C)C1 (stereo unspecified)	none
C=CCn1c(SCc2c(F)cccc2Cl)nnc1-c1ccco1	CYP2C19 inh 96.0
CNc1ncc(C(=O)c2ccc(Cl)cc2)s1	CYP2C19 inh 65
O=c1cc(CSc2ccc(Cl)cc2)nc(N2CCCCC2)[nH]1	none
Cc1ccc(OCCn2c(C3CC(=O)N(Cc4ccccc4)C3)nc3ccccc32)cc1 (stereo unspecified)	CYP2C9 inh 84 (no result: Pyk2 oligo antag)
CCOC(=O)c1cccc(NC(=O)CN(C)S(=O)(=O)c2cnc[nH]2)c1	CYP2C19 inh 53.7, CYP2C9 inh 94.5
CC1(C)CC(=O)C2=C(C1)N(c1ccc(F)cc1)C(N)=C(C#N)C2c1cccs1 (stereo unspecified)	none
CC1CCCN(S(=O)(=O)c2ccccc2[N+](=O)[O-])C1 (stereo unspecified)	none (no result: CYP2C19 inh, CYP2C9 activ, CYP2C19 activ, CYP2C9 inh)
Cc1nn(C)cc1/C=N/NC(=S)Nc1ccccc1	none
CC(C)(C)c1cc(C(=O)NCc2ccco2)ccn1	none
Cn1nc([N+](=O)[O-])nc1Oc1ccc2ccccc2c1	none
COc1ccc(NC(=O)C(=O)NNC(=O)c2cccs2)c(OC)c1	none
Cc1nc(-c2ccccc2)sc1-c1nc(-c2ccncc2)ncc1S(=O)(=O)c1ccccc1	CYP2C19 inh 93.3, CYP2C9 inh 95.9
Nc1nc2n(n1)C(c1ccccc1)CC(c1ccc(F)cc1)N2 (stereo unspecified)	CYP2C19 inh 98, CYP2C9 inh 93 (no result: Pyk2 oligo antag)
CCCn1c(=O)c(C(=O)NCc2ccncc2)c(O)c2ccccc21	CYP2C19 inh 68, CYP2C9 inh 80
Nc1c(C(=O)NC2CC2)c2nc3ccccc3nc2n1-c1ccc2c(c1)OCO2	none
c1ccc(-c2nc(-c3cccs3)[nH]c2-c2ccccc2)cc1	none
Cc1c(C2Nc3ccccc3C(=O)N2O)cnn1C (stereo unspecified)	none (no result: CYP2C19 inh, CYP2C9 activ, CYP2C19 activ, CYP2C9 inh)
CCn1c(N2CCN(C(=O)C34CC5CC(CC(C5)C3)C4)CC2)nc2ccccc21	none
CC(Cc1cccs1)NC(=O)Nc1cccc(Cl)c1 (stereo unspecified)	CYP2C19 inh 65.6
